Data on eight compounds can be found in ChEMBL document CHEMBL3988442, “University of Dundee, Small-Polar-MMV Screening Library” (2021).

Values joined by “and” are separate entries in the source; they are usually repeats but may differ in a detail not shown here. Equal entries are not always repeated. For part of these data: Results with a measured potency or affinity are listed apart.

Common to all, as to parameters: scale not given: direction of the effect not stated beside the values
In assay [1] the target is Protein translocase subunit SecA (Escherichia coli (strain K12)) (UniProt P10408). The assay can be described thus: Assay to Identify E. coli SecA ATPase Inhibitors. The settings on record: 30 µM. Format: functional.
For assay [2], the target named is T1, Ubiquitin-activating enzyme e1, putative (Leishmania donovani (strain BPK282A1)) (UniProt E9BSI1).
T1 sequence (whole entry): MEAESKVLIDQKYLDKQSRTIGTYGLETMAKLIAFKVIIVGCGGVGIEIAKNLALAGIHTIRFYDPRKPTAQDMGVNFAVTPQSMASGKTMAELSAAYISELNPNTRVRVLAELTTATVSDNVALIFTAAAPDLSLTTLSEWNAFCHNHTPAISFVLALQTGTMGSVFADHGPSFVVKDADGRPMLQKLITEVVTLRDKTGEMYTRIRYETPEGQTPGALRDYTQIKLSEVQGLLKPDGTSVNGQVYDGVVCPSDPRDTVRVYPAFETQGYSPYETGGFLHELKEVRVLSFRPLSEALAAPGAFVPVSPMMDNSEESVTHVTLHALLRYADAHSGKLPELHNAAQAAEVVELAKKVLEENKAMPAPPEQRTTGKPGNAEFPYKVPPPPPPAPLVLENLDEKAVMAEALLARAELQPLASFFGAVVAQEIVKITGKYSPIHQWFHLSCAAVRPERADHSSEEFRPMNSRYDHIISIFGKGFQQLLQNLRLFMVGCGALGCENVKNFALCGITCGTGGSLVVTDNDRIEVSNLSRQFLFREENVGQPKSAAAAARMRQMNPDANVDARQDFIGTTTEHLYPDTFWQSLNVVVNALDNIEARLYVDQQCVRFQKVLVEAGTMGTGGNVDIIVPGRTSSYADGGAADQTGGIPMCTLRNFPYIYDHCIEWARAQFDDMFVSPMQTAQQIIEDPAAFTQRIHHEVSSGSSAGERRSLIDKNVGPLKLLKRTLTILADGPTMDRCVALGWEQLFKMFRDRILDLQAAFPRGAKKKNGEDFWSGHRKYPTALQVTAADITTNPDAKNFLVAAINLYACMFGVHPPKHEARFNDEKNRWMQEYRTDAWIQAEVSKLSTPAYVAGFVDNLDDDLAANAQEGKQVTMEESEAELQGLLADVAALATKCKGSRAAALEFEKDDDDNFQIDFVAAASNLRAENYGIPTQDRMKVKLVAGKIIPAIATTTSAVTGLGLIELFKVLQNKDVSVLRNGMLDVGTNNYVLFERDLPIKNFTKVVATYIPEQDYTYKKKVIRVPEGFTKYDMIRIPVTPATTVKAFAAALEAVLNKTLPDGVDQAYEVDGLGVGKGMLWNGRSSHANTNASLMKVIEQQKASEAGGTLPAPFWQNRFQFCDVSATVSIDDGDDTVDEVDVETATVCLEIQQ
The assay can be described thus: Leishmania donovani Ubiquitin Activating Enzyme (LdE1). Format: functional. The conditions noted are these: 30 µM.

In assay [3] the target is AMP-activated protein kinase, AMPK (Homo sapiens) (UniProt P54646+O43741+P54619+Q9UGJ0+Q9Y478+Q13131+Q9UGI9). The assay can be described thus: AMP-dependent Kinase enzyme assay. An in vitro enzyme assay that detects ADP turnover that is directly proportional to AMPK activity. This uses naive AMPK that is activated during the assay with MK-8722. In kind it is functional. The settings on record: 30 µM.

The target in assay [4] is Sialic acid-binding Ig-like lectin 9 (Homo sapiens) (UniProt Q9Y336). The assay can be described thus: Hs-Siglec9 ALPHAscreen SOP 20170721. The settings on record: 10 µM. For orientation: Bead proximity is the source of the signal in Alpha formats.
Another assay has as its system Trypanosoma cruzi. The assay can be described thus: Trypanosoma cruzi phosphomannomutase and mannose-1-phosphate guanylyltransferase assay. In kind it is functional. The settings on record: 10 µM.
The target of assay [5] is T2, Arginase-2, mitochondrial (Homo sapiens) (UniProt P78540).
T2 sequence (whole entry): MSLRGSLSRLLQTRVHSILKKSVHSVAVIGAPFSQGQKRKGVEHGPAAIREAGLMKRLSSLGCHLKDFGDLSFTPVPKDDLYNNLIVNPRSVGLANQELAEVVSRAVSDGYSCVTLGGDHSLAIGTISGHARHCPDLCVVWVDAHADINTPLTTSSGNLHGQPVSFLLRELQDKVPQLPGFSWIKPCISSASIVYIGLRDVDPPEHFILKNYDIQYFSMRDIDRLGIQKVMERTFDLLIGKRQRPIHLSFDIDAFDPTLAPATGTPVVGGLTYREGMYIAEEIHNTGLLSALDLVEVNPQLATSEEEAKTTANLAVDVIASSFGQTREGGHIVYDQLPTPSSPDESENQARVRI
Briefly: in vitro enzyme assay to detect the production of urea directly proportional to the activity of Arginase II. Note: in the data most compounds retested in dose-response had high values. In kind it is functional.

Assay [6] has as its target T3, Proteasome subunit beta (Trypanosoma cruzi) (UniProt O96673).
T3 sequence (whole entry): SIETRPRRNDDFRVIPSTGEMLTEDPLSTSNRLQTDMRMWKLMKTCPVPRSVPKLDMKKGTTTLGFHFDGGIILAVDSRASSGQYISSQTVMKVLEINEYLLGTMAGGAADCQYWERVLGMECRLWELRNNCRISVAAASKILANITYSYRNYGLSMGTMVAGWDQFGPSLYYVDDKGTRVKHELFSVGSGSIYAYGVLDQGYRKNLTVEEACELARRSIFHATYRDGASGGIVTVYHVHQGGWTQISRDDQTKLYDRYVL
The assay can be described thus: Trypanosoma cruzi proteasome chymotrypsin-like activity (TcProtChymo) assay. Note: in the data most compounds retested in dose-response had high values. Format: functional. The conditions noted are these: 9.37 µM.

The species entered for a further assay is Homo sapiens. Briefly: To identify inhibition of the IFN signalling (Jak-Stat) pathway via expression of an eGFP reporter gene under the control of an IFN-stimulated response element (ISRE) containing MxA promoter. In kind it is functional. The conditions noted are these: 30 µM.
The target of assay [7] is T4, Tyrosyl-tRNA synthetase, putative (Trypanosoma cruzi (strain CL Brener)) (UniProt Q4DSP6).
T4 sequence (whole entry): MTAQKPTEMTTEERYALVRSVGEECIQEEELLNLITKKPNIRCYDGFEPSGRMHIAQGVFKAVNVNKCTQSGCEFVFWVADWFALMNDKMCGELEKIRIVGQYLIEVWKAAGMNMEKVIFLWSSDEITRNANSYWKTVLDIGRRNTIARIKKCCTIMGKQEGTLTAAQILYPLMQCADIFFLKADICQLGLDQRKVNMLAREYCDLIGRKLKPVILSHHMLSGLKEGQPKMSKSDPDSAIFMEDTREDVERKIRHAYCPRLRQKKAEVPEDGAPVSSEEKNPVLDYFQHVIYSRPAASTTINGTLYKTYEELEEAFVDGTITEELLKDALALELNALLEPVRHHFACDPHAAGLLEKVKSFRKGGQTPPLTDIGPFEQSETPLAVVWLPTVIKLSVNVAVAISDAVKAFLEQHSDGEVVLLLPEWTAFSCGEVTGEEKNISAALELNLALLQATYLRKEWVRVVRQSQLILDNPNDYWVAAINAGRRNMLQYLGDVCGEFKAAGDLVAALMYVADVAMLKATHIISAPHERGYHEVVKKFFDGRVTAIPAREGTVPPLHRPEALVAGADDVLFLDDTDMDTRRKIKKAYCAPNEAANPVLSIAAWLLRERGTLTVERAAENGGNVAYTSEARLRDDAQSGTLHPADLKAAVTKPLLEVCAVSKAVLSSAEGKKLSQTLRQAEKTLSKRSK
The assay can be described thus: Trypanosoma cruzi tyrosyl tRNA synthetase (TcYRS) _High Tyrosine SOP. Note: in the data most compounds retested in dose-response had high values. Format: functional. The conditions noted are these: 30 µM.

Assay [8] has as its target T4, Tyrosyl-tRNA synthetase, putative (Trypanosoma cruzi (strain CL Brener)). Briefly: Trypanosoma cruzi tyrosyl tRNA synthetase (TcYRS) SOP. The settings on record: 30 µM. In kind it is functional.
The target of assay [9] is Chromo domain-containing protein 1 (Saccharomyces cerevisiae (strain ATCC 204508 / S288c) (Baker's yeast)) (UniProt P32657). The assay can be described thus: ScCHD-1 Enzyme Inhibition Assay. Note: in the data most compounds retested in dose-response had high values. In kind it is functional. The conditions noted are these: 30 µM.
A further assay relates to N/A. Briefly: Trypanosoma cruzi proteasome luciferase counter-screen. Format: functional. The conditions noted are these: 9.37 µM. For orientation: The purpose of a counterscreen is to sort out artefacts and off-target activity.

Sequence of Sialic acid-binding Ig-like lectin 9 (Homo sapiens) (Q9Y336 whole entry): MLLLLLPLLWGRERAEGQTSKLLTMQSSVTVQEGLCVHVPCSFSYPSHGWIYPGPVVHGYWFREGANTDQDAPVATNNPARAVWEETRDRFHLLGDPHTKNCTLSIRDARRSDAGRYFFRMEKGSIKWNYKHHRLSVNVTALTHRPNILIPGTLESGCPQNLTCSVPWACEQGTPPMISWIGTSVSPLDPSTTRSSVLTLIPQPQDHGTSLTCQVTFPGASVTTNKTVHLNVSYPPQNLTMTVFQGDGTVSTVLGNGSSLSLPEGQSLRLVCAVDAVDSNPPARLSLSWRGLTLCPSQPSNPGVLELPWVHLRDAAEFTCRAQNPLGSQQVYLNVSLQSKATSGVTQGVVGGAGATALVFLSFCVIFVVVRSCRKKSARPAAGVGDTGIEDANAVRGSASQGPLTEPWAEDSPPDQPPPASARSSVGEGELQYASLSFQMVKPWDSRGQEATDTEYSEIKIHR
Sequence of Chromo domain-containing protein 1 (Saccharomyces cerevisiae (strain ATCC 204508 / S288c) (Baker's yeast)) (P32657 whole entry, the tested form may be a part): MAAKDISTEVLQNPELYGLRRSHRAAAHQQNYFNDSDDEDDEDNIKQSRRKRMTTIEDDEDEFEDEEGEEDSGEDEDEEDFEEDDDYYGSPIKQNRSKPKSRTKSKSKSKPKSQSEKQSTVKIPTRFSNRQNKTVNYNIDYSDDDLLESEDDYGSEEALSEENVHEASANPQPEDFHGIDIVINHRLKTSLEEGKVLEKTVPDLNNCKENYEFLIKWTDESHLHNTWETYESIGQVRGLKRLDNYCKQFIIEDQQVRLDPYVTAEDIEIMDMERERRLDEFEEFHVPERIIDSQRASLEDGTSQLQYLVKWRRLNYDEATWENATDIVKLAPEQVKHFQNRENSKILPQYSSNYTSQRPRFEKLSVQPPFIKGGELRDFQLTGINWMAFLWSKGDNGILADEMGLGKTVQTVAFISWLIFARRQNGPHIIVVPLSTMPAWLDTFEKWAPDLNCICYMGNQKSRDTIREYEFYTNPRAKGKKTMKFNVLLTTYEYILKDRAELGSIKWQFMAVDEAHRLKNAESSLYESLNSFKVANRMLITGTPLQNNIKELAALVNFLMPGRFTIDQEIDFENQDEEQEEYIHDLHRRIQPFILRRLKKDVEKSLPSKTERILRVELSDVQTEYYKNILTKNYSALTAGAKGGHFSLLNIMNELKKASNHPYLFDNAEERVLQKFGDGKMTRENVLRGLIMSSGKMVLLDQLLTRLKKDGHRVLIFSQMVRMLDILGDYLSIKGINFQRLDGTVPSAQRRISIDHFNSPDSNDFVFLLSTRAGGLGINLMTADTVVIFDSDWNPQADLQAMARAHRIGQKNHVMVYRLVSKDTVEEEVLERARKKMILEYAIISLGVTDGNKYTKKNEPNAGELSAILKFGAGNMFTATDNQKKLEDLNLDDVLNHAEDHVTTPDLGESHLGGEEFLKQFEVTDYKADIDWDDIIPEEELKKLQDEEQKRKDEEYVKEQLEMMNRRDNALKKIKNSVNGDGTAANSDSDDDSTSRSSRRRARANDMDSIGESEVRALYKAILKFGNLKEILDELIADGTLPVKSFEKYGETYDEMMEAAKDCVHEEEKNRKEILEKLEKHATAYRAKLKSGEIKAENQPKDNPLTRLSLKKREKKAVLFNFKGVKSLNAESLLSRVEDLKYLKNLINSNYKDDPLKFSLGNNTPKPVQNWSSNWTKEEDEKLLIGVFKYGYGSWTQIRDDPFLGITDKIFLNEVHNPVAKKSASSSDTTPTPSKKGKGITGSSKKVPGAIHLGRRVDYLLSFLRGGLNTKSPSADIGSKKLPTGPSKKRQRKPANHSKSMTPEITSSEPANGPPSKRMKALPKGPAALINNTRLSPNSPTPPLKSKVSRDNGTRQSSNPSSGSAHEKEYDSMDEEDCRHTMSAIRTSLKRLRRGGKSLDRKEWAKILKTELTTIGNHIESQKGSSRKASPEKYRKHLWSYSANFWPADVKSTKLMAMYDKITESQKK
Sequence of Protein translocase subunit SecA (Escherichia coli (strain K12)) (P10408 whole entry): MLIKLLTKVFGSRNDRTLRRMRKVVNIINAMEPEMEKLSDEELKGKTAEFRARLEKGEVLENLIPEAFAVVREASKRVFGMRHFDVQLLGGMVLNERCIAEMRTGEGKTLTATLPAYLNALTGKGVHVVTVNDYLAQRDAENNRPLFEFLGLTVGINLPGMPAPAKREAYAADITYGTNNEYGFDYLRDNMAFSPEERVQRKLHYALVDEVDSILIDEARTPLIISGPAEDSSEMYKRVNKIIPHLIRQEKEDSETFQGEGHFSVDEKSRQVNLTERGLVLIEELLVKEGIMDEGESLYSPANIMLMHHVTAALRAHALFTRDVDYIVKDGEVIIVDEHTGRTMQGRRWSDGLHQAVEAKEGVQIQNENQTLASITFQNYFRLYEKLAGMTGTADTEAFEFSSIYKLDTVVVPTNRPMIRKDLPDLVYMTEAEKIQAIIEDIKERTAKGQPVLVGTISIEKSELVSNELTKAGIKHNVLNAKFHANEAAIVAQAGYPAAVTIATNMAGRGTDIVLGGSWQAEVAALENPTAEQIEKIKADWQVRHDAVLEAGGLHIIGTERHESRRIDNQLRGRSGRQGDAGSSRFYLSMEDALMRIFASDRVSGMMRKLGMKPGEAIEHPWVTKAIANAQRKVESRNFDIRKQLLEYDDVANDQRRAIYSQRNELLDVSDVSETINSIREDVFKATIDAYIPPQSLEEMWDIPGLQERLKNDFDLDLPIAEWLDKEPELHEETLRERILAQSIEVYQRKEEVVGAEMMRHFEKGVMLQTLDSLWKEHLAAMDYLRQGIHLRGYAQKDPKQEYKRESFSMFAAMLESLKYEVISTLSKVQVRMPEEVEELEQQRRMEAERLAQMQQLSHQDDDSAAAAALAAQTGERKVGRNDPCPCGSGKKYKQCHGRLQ

Regarding `Cc1ccc(CNC(=O)N(Cc2ccccc2F)C2CC2)cn1`, the Percent Effect is -6.51% in assay [1]; 2.67% in assay [2]; 0.556% in assay [3]; 21.6% in [4]; -1.27% in the assay on Trypanosoma cruzi; 13.5% in assay [5] (30 µM). Besides, the Percent Effect is -2.6% in [5] (33.3 µM); 7.85% in assay [6]; 15.6% in the assay listed under Homo sapiens; 6.01% in [7]; 8.64% in assay [8]; -2.37% in [9].
For the compound `Cc1ccc([C@@H]2CN(S(=O)(=O)c3cccs3)C[C@H]2N(C)C)cc1`, the Percent Effect in assay [1] is -5.74%; in assay [2], 2.7%; in assay [3] it was -3.82%; in assay [4] it was 22.9%; with Trypanosoma cruzi, 2.25%; in assay [5] (30 µM), -0.54%. Also, the Percent Effect in [5] (33.3 µM) is -0.744%; in [6], 0.944%; in the assay filed under Homo sapiens, 22.4%; in [7] it was 3.23%; in assay [8], 13.6%; in assay [9] it was -3.75%.
Take `Cc1cc(C(=O)N2C[C@@H](C(=O)O)[C@H](c3ccccc3C)C2)c(C)o1`: the Percent Effect in assay [1] is -6.29%; in assay [2] it was 2.7%; in [3], 4.96%; in assay [4], -6.42%; with Trypanosoma cruzi, -7.92%; in [5] (30 µM) it was 4.87%. In addition, the Percent Effect is -2.23% in assay [5] (33.3 µM); 11.2% in assay [6]; 18.7% in the assay filed under Homo sapiens; 1.07% in assay [7]; 3.7% in assay [8]; -4.1% in assay [9].
With `Cc1cc(C)n(C2CN(Cc3noc(-c4ccccc4)n3)C2)n1`, the Percent Effect is -4.45% in assay [1]; -7.79% in assay [2]; 3.83% in assay [3]; 3.24% in [4]; -6.39% in the assay on Trypanosoma cruzi; 5.95% in assay [5] (30 µM). Moreover, the Percent Effect in assay [5] (33.3 µM) was -5.52%; in assay [6], 14.3%; in the assay listed under Homo sapiens, 5.29%; in assay [7] it was 3.23%; in [8] it was 1.24%; in assay [9], -0.0991%.
In the case of `CCc1nc(CN2CCCN(C(=O)CCc3ccco3)CC2)cs1`, the Percent Effect is -4.67% in assay [1]; 8.86% in [2]; -0.445% in [3]; -5.08% in assay [4]; 5.64% in the assay with Trypanosoma cruzi; -4.95% in assay [5] (33.3 µM). The Percent Effect was 56.6% and 53% and 44.8% in [6]; 0.501% and 5.84% with N/A; 3.92% in the assay filed under Homo sapiens; 7.29% in [7]; 15.2% in assay [8]; -32.7% in assay [9].
`O=C(N[C@@H]1CN(Cc2ccsc2)[C@@H]2CCCO[C@@H]21)C1CC1`: the Percent Effect is -8.12% in [1]; 18.7% in assay [2]; -4.7% in assay [3]; 2.36% in [4]; -0.193% with Trypanosoma cruzi; -57.9% in assay [5] (33.3 µM). Besides, the Percent Effect in assay [6] was 37.3% and 23.2% and 22.2%; in the assay on N/A, 7.24% and 10.5%; in the assay filed under Homo sapiens it was -2.14%; in assay [7], 4.17%; in assay [8] it was 17.5%; in [9] it was -7.56%.
Consider `Cc1nc(CN2C[C@@H]3CN(C(=O)c4cccn4C)C[C@@H]3C2=O)cs1`, for which the Percent Effect is 1.08% in assay [1]; 13.5% in assay [2]; 1.31% in assay [3]; -6.65% in assay [4]; -4.2% in the assay on Trypanosoma cruzi; -0.955% in [5] (33.3 µM). For the same compound, the Percent Effect in assay [6] is 13.3% and 13.5% and 30.8%; in the assay on N/A, 6.13% and 6.46%; in the assay filed under Homo sapiens it was 11.3%; in [7], 3.24%; in assay [8], 15.4%; in [9], -1.02%.
For the compound `CC(C1CC1)N(C)C(=O)c1cnc(-c2ccc3c(c2)OCO3)s1` (stereo unspecified), the Percent Effect in assay [1] is -5.81%; in assay [2] it was 0%; in assay [3], 11.9%; in assay [4], 0.585%; in the assay on Trypanosoma cruzi it was -3.33%; in assay [5] (33.3 µM) it was -1.82%. The Percent Effect was 68.6% and 72.1% and 62.6% in [6]; 34.7% and 35.5% with N/A; 12.2% in the assay filed under Homo sapiens; -2.15% in assay [7]; -2.5% in assay [8]; -10.2% in [9].
